# Results: the supplement of paper PMC8699584
# ± gives the standard deviation of the averaged measurements.
# How the values were obtained:
# Molm13 = assay: cell viability relative to DMSO control (bortezomib = 0%); higher = less growth inhibition; details: 10 nM; 72 h
# Outline: (§1)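 FLT3-ITD+ acute myeloid leukemia cells were dispensed onto a library of 679 approved and investigational compounds in 384-well plates, at 1000 cells per well in 50 µL and a single 10 nM dose, for 72 h. The screen was run in duplicate. Cell viability was read by CellTiter-Glo luminescence on an EnVision reader. Values were converted to percentages by per-plate linear regression between DMSO-treated cells (100%) and positive-control-treated cells (0%).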
# Mv4-11 = assay: as above; details: 10 nM; 72 h
# Outline: as §1
compound,measurement,setting,value
Cc1cc(C(C)Nc2ccccc2)c2nc(N3CCOCC3)cc(=O)n2c1 (stereo unspecified),cell viability,Molm13,106 ± 18%
same,cell viability,Mv4-11,100 ± 3.8%
COc1cc2ncn(-c3cc(OCc4ccccc4S(C)(=O)=O)c(C#N)s3)c2cc1OC,cell viability,Molm13,83.4 ± 8.5%
same,cell viability,Mv4-11,104 ± 5.9%
C[C@@H](Oc1cc(-c2cnn(C3CCNCC3)c2)cnc1N)c1c(Cl)ccc(F)c1Cl,cell viability,Molm13,107 ± 16%
same,cell viability,Mv4-11,100 ± 20%
CC[C@@](C)(Nc1ccnc(-c2c[nH]c3ncccc23)n1)C(=O)NCC(F)(F)F [Decernotinib(VX-509)],cell viability,Molm13,98.6 ± 1.4%
same,cell viability,Mv4-11,89.3 ± 6.1%
COc1cc2nccc(Oc3ccc(NC(=O)Nc4cc(C)on4)c(Cl)c3)c2cc1OC [Tivozanib (AV-951)],cell viability,Molm13,96.3 ± 6.1%
same,cell viability,Mv4-11,96.1 ± 11%
O=c1cc(N2CCOCC2)oc2c(-c3ccccc3)cccc12,cell viability,Molm13,107 ± 28%
same,cell viability,Mv4-11,104 ± 16%
CNS(=O)(=O)c1ccccc1Nc1nc(Nc2ccc(N3CCN(C)CC3)cc2OC)ncc1Cl [ALK inhibitor 2],cell viability,Molm13,98.9 ± 20%
same,cell viability,Mv4-11,104 ± 16%
O=C1NC(=O)C(=Cc2ccc(-c3ccc(F)cc3)o2)S1 (stereo in doubt),cell viability,Molm13,106 ± 12%
same,cell viability,Mv4-11,108 ± 13%
COc1cc(Nc2ncc(F)c(Nc3ccc4c(n3)NC(=O)C(C)(C)O4)n2)cc(OC)c1OC,cell viability,Molm13,105 ± 3.9%
same,cell viability,Mv4-11,99.7 ± 6.4%
O=C(NCCCNc1nc(Nc2cccc(CN3CCOCC3)c2)ncc1C1CC1)C1CCC1,cell viability,Molm13,86.2 ± 18%
same,cell viability,Mv4-11,106 ± 28%
COc1ccc(-n2c(SCC#N)nc3sc4c(c3c2=O)CCCC4)cc1 [Necrostatin-5],cell viability,Molm13,102 ± 3.9%
same,cell viability,Mv4-11,103 ± 3%
CC(C)c1ccc2c(c1)CC[C@H]1[C@](C)(CN)CCC[C@]21C [Leelamine],cell viability,Molm13,96.7 ± 8.5%
same,cell viability,Mv4-11,101 ± 9.8%
CN(C)C/C=C/C(=O)Nc1cc2c(Nc3ccc(F)c(Cl)c3)ncnc2cc1O[C@H]1CCOC1 [Afatinib (BIBW2992) Dimaleate],cell viability,Molm13,108 ± 11%
same,cell viability,Mv4-11,102 ± 7.5%
